According to the supplement of paper PMC10849652:
Of roughly 8,800 targets only a part is listed; those with a hit were picked by preference. About 0.5% of all pairs of compound and target were hits. Values without a mark were called inactive.

Columns and labels:
Assay in all cases: log2 fold change, soluble protein after heating vs DMSO (PISA); higher = thermal stabilisation; K562 lysate, 10 uM; active = over 0.2 and 3.5 SD of the protein, either way, in both replicates (recomputed)
ibrutinib = compound: C=CC(=O)N1CCC[C@@H](n2nc(-c3ccc(Oc4ccccc4)cc3)c3c(N)ncnc32)C1 [ibrutinib]
Method in brief: (§1)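 To prepare the extract, K562 pellets were dounce-homogenised in PBS pH 7.4 with 1 mM MgCl2, giving crude material at 1 mg/mL protein. This was treated with 10 μM compound for 30 min, then heated in aliquots for 3 min over 48°C-58°C before pooling and addition of NP-40 to 0.5% at 4°C. Centrifugation at 21,000xg for 90 min left soluble protein in the supernatant, which TMTpro 16plex LC-MS/MS quantified with equalised channel sums. Results are log-two fold changes in thermal stability compared with solvent controls, from duplicates.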

[1] = compound: CC(=O)c1cnc2ccc(-c3cc(Cl)c(O)c(Cl)c3)nc2c1N[C@H]1CC[C@H](CN(C)C)CC1
Method in brief: as §1

ralimetinib = compound: CC(C)(C)Cn1c(N)nc2ccc(-c3[nH]c(C(C)(C)C)nc3-c3ccc(F)cc3)nc21 [ralimetinib]
Method in brief: as §1

[2] = compound: CC(C)(O)CC(=O)NCCn1ccc2ncnc(Nc3ccc(Oc4cccc(C(F)(F)F)c4)c(Cl)c3)c21
Method in brief: as §1

[3] = compound: CC(C)C1=C2N=C(C=C(N2N=C1)NCC3=CC=CC=C3)NCCCCCCN
Method in brief: as §1

[4] = compound: CC1=C(C(CC(=O)N1)C2=CC=C(C=C2)C(F)(F)F)C(=O)NC3=C(C=C4C(=C3)C=NN4)F
Method in brief: as §1

[5] = compound: CC1=C(C2=C(C=C1)C(=O)C3=CC=CC=C3N2CCCN)C
Method in brief: as §1

[6] = compound: CC1=C(C=C(C=C1)NC(=O)C2=CC(=CC=C2)C(C)(C)C#N)NC3=CC4=C(C=C3)N=CN(C4=O)C
Method in brief: as §1

[7] = compound: CC1=C(C=C(C=C1)NC(=O)C2=CC(=CC=C2)N(C)C)NC(=O)C3=CC=C(C=C3)O
Method in brief: as §1

[8] = compound: CC1=CC=C(C=C1)SC2=C3C=C(SC3=CN=C2)C(=O)N
Method in brief: as §1

Target: VTN (UniProt P04004)
- log2 fold change (ibrutinib): -0.019
- log2 fold change [1]: -0.007
- log2 fold change (ralimetinib): 0.01
- log2 fold change [2]: -0.044
- log2 fold change [3]: 0.028
- log2 fold change [4]: 0.088
- log2 fold change [5]: 0.017
- log2 fold change [6]: -0.011
- log2 fold change [7]: 0.155
- log2 fold change [8]: -0.04

Target: USP34 (UniProt Q70CQ2)
- log2 fold change (ibrutinib): 0.002
- log2 fold change [1]: 0.006
- log2 fold change (ralimetinib): 0.011
- log2 fold change [2]: -0.027
- log2 fold change [3]: 0.001
- log2 fold change [4]: -0.001
- log2 fold change [5]: -0.032
- log2 fold change [6]: 0.014
- log2 fold change [7]: 0.026
- log2 fold change [8]: 0

Target: VPS33A (UniProt Q96AX1)
- log2 fold change (ibrutinib): 0.024
- log2 fold change [1]: -0.01
- log2 fold change (ralimetinib): 0.039
- log2 fold change [2]: 0.005
- log2 fold change [3]: -0.003
- log2 fold change [4]: 0.008
- log2 fold change [5]: 0.013
- log2 fold change [6]: 0.013
- log2 fold change [7]: 0.043
- log2 fold change [8]: -0.032

Target: USE1 (UniProt Q9NZ43)
- log2 fold change (ibrutinib): -0.039
- log2 fold change [1]: -0.026
- log2 fold change (ralimetinib): -0.095
- log2 fold change [2]: -0.102
- log2 fold change [3]: -0.086
- log2 fold change [4]: 0.024
- log2 fold change [5]: -0.025
- log2 fold change [6]: -0.007
- log2 fold change [7]: 0.007
- log2 fold change [8]: 0.027

Target: VAC14 (UniProt Q08AM6)
- log2 fold change (ibrutinib): -0.029
- log2 fold change [1]: -0.025
- log2 fold change (ralimetinib): -0.003
- log2 fold change [2]: -0.055
- log2 fold change [3]: 0.002
- log2 fold change [4]: -0.008
- log2 fold change [5]: 0.005
- log2 fold change [6]: 0.003
- log2 fold change [7]: 0.039
- log2 fold change [8]: -0.034

Target: ZMYM1 (UniProt Q5SVZ6)
- log2 fold change (ibrutinib): -0.04
- log2 fold change [1]: 0.012
- log2 fold change (ralimetinib): 0.02
- log2 fold change [2]: 0.016
- log2 fold change [3]: -0.022
- log2 fold change [4]: -0.049
- log2 fold change [5]: -0.008
- log2 fold change [6]: 0.001
- log2 fold change [7]: -0.007
- log2 fold change [8]: -0.011

Target: USP10 isoform 2 (UniProt Q14694)
Chain of UniProt Q14694 (Q14694 whole entry, looked up): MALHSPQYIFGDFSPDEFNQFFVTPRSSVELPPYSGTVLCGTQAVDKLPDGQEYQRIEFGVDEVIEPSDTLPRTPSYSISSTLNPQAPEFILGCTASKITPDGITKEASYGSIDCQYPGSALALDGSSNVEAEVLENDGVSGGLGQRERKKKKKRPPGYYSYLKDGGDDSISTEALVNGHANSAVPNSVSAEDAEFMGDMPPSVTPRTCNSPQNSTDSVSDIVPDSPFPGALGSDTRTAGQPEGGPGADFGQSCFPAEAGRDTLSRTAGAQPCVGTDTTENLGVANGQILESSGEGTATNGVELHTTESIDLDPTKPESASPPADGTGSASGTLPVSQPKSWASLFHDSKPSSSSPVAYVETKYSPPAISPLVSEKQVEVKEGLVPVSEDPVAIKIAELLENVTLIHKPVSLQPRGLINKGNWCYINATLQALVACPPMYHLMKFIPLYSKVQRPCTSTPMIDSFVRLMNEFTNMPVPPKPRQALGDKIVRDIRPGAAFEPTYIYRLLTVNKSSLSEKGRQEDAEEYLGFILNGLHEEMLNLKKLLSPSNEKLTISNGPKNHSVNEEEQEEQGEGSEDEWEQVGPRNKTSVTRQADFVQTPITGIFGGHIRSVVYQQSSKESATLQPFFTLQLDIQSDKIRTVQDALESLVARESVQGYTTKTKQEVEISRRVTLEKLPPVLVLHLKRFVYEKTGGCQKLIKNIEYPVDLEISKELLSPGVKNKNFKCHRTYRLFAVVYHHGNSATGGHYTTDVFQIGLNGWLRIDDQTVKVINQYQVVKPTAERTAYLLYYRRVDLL
- log2 fold change (ibrutinib): -0.038
- log2 fold change [1]: 0.001
- log2 fold change (ralimetinib): -0.019
- log2 fold change [2]: -0.014
- log2 fold change [3]: -0.006
- log2 fold change [4]: -0.025
- log2 fold change [5]: 0.018
- log2 fold change [6]: 0.003
- log2 fold change [7]: 0.018
- log2 fold change [8]: 0.008

Target: YWHAQ (UniProt P27348)
Chain of UniProt P27348 (P27348 whole entry, looked up): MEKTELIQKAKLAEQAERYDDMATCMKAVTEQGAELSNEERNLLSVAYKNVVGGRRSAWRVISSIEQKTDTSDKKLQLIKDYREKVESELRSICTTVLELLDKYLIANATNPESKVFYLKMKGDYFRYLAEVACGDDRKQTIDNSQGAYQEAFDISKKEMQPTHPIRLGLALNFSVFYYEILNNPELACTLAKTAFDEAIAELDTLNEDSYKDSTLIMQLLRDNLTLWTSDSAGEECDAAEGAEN
- log2 fold change (ibrutinib): -0.011
- log2 fold change [1]: -0.001
- log2 fold change (ralimetinib): -0.007
- log2 fold change [2]: 0.028
- log2 fold change [3]: 0
- log2 fold change [4]: -0.054
- log2 fold change [5]: 0.007
- log2 fold change [6]: -0.001
- log2 fold change [7]: 0.01
- log2 fold change [8]: 0.01

Target: WDR6 (UniProt Q9NNW5)
Chain of UniProt Q9NNW5 (Q9NNW5 whole entry, looked up): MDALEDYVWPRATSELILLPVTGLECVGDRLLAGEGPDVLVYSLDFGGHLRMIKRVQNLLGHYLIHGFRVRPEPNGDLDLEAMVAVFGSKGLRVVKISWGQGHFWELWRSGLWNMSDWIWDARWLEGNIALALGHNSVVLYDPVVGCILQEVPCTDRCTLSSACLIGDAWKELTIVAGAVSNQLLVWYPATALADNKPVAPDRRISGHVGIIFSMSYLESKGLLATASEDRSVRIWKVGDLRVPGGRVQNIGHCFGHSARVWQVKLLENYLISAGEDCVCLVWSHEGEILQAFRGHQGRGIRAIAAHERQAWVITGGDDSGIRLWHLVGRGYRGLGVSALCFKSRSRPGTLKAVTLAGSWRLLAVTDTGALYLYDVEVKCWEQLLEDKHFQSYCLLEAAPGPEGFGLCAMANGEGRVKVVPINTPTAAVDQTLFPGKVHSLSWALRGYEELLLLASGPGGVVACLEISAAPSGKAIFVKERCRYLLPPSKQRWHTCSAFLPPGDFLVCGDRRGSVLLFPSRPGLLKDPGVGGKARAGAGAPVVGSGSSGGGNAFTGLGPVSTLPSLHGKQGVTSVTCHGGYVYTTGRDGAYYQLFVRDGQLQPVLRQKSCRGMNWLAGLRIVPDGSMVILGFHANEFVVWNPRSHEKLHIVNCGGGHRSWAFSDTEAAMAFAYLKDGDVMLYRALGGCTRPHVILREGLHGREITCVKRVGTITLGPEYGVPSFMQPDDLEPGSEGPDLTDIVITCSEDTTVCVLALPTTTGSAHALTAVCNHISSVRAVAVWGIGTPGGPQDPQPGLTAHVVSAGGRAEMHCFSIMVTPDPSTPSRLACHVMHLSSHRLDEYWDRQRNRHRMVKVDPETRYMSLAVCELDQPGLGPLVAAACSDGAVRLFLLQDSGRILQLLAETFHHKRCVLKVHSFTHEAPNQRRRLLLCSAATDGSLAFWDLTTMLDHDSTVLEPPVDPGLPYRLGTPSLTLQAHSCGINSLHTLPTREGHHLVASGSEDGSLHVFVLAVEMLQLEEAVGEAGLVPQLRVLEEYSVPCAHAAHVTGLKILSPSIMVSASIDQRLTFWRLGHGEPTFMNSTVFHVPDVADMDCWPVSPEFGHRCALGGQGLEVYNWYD
- log2 fold change (ibrutinib): 0.008
- log2 fold change [1]: 0.008
- log2 fold change (ralimetinib): 0.018
- log2 fold change [2]: -0.017
- log2 fold change [3]: -0.032
- log2 fold change [4]: -0.012
- log2 fold change [5]: -0.019
- log2 fold change [6]: 0.011
- log2 fold change [7]: 0.022
- log2 fold change [8]: 0.017

Target: USP22 (UniProt Q9UPT9)
Chain of UniProt Q9UPT9 (Q9UPT9 whole entry, looked up): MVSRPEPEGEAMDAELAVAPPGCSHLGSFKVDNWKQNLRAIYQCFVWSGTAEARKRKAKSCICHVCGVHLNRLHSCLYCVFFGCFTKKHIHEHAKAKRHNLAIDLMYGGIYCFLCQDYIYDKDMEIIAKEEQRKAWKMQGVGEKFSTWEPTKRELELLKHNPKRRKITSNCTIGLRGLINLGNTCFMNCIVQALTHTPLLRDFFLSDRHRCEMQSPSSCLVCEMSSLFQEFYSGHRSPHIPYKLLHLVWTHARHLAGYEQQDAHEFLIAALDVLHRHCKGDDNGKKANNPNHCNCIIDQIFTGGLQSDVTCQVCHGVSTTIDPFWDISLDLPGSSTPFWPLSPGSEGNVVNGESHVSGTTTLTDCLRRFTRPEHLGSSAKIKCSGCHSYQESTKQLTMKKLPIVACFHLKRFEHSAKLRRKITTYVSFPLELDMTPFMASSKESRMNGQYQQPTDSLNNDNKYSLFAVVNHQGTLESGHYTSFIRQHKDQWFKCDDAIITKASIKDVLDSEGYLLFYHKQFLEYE
- log2 fold change (ibrutinib): -0.031
- log2 fold change (ralimetinib): 0.023
- log2 fold change [2]: 0.006
- log2 fold change [3]: 0.027
- log2 fold change [4]: -0.057
- log2 fold change [5]: -0.034
- log2 fold change [6]: 0.065
- log2 fold change [7]: 0.056

Target: ULK3 isoform 4 (UniProt Q6PHR2)
- log2 fold change (ibrutinib): -0.08
- log2 fold change [1]: -0.024
- log2 fold change [3]: -0.091
- log2 fold change [5]: -0.06
- log2 fold change [6]: 0.094
- log2 fold change [8]: 0.08

Target: ZSWIM8 isoform 4 (UniProt A7E2V4)
- log2 fold change (ibrutinib): -0.08
- log2 fold change (ralimetinib): 0.101
- log2 fold change [2]: -0.048
- log2 fold change [3]: 0.002
- log2 fold change [4]: -0.017
- log2 fold change [5]: 0.28
- log2 fold change [6]: -0.131
- log2 fold change [7]: 0.105

Target: ZYG11A (UniProt Q6WRX3)
- log2 fold change (ibrutinib): 0.228
- log2 fold change [1]: 0.063
- log2 fold change (ralimetinib): 0.082
- log2 fold change [2]: -0.087
- log2 fold change [3]: -0.159
- log2 fold change [4]: 0.046
- log2 fold change [7]: 0.052
- log2 fold change [8]: -0.315

Target: ZNF146 (UniProt Q15072)
- log2 fold change [5]: -0.187

Target: ZBTB40 (UniProt Q9NUA8)
- log2 fold change [1]: 0.035
- log2 fold change (ralimetinib): 0.096
- log2 fold change [2]: -0.012
- log2 fold change [3]: 0.057
- log2 fold change [4]: 0.081
- log2 fold change [5]: -0.042
- log2 fold change [6]: 0.009
- log2 fold change [7]: -0.007
- log2 fold change [8]: -0.044

Target: VPS72 (UniProt Q15906)
- log2 fold change [1]: 0.016
- log2 fold change (ralimetinib): 0.046
- log2 fold change [2]: -0.06
- log2 fold change [3]: -0.028
- log2 fold change [4]: -0.098
- log2 fold change [5]: 0.005
- log2 fold change [6]: 0
- log2 fold change [7]: -0.01
- log2 fold change [8]: -0.038

Target: URGCP (UniProt Q8TCY9)
Chain of UniProt Q8TCY9 (Q8TCY9 whole entry, looked up): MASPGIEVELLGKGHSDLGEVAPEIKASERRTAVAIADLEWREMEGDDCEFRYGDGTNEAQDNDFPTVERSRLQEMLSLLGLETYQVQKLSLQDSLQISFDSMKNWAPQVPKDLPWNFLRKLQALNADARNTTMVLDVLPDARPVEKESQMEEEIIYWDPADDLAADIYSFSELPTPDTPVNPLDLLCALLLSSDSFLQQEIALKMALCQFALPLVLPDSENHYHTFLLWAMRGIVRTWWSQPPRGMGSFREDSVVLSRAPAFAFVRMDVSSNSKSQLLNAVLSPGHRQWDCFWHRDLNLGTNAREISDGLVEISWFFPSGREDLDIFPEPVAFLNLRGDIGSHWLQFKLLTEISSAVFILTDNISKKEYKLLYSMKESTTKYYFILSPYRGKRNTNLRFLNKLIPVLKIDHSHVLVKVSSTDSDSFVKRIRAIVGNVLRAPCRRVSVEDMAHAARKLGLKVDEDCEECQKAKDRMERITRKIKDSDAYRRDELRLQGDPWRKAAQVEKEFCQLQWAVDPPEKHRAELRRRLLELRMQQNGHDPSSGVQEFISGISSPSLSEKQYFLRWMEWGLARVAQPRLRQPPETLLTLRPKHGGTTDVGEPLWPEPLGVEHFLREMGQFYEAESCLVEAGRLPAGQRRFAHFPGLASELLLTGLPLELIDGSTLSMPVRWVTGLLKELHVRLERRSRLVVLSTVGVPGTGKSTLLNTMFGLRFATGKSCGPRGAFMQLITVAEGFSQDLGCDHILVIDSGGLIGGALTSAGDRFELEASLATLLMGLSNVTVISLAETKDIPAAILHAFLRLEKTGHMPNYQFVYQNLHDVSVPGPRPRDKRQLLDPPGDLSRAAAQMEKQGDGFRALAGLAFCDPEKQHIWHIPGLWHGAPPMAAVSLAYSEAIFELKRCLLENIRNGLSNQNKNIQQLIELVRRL
- log2 fold change (ibrutinib): 0.081
- log2 fold change (ralimetinib): -0.07
- log2 fold change [2]: -0.515 (active)
- log2 fold change [4]: -0.05
- log2 fold change [5]: 0.008
- log2 fold change [7]: -0.042

Target: UNC13A (UniProt Q9UPW8)
- log2 fold change [3]: 0.022
- log2 fold change [4]: -0.053

Target: ZDHHC17 (UniProt Q8IUH5)
- log2 fold change [1]: -0.063
- log2 fold change (ralimetinib): 0.077
- log2 fold change [2]: 0.047
- log2 fold change [4]: -0.001
- log2 fold change [5]: 0.161
- log2 fold change [6]: -0.171
- log2 fold change [7]: -0.067
- log2 fold change [8]: -0.032

Target: WAC isoform 5 (UniProt Q9BTA9)
Chain of UniProt Q9BTA9 (Q9BTA9 whole entry, looked up): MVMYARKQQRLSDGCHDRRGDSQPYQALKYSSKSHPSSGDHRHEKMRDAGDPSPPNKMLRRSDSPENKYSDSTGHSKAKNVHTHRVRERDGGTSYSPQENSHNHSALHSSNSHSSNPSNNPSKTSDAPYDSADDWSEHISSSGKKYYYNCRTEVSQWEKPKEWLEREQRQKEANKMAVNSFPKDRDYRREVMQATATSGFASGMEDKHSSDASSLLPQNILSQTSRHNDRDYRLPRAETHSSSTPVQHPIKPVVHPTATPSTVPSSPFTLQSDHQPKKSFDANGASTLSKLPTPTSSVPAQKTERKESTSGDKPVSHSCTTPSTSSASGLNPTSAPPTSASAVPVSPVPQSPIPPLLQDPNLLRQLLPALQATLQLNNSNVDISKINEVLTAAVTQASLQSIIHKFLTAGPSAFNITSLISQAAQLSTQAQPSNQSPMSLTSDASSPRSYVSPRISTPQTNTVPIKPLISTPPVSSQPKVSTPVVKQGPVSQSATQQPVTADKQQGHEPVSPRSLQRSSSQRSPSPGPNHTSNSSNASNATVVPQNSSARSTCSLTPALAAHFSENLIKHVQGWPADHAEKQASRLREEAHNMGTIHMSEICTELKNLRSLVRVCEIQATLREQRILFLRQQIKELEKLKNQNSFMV
- log2 fold change (ralimetinib): 0.059
- log2 fold change [2]: -0.145
- log2 fold change [3]: -0.038
- log2 fold change [5]: 0.127
- log2 fold change [7]: 0.096

Target: WSB1 (UniProt Q9Y6I7)
- log2 fold change (ralimetinib): 0.08
- log2 fold change [2]: -0.006
- log2 fold change [5]: -0.037
- log2 fold change [7]: -0.028

Target: UTRN isoform 2 (UniProt P46939)
- log2 fold change (ibrutinib): -0.03
- log2 fold change [3]: -0.012

Target: UNKL (UniProt E9PDK2)
- log2 fold change (ibrutinib): -0.191
- log2 fold change [5]: -0.086
- log2 fold change [6]: 0.025

Target: UXT isoform 2 (UniProt Q9UBK9)
Chain of UniProt Q9UBK9 (Q9UBK9 whole entry, looked up): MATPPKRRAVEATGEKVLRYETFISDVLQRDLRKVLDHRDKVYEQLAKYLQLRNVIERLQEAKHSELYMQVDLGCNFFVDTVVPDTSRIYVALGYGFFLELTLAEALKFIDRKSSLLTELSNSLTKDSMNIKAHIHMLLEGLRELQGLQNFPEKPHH
- log2 fold change (ibrutinib): -0.078
- log2 fold change [1]: -0.018
- log2 fold change (ralimetinib): -0.063
- log2 fold change [2]: -0.075
- log2 fold change [3]: 0.006
- log2 fold change [4]: -0.035
- log2 fold change [5]: -0.091
- log2 fold change [6]: 0
- log2 fold change [7]: -0.015
- log2 fold change [8]: -0.032

Target: VHL (UniProt P40337)
Chain of UniProt P40337 (P40337 whole entry, looked up): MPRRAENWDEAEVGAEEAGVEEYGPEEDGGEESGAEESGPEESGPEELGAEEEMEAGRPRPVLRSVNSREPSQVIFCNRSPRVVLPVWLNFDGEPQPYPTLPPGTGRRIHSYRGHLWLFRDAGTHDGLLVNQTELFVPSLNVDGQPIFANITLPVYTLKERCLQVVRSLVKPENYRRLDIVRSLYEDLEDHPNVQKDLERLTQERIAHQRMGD
- log2 fold change (ibrutinib): 0.033
- log2 fold change (ralimetinib): 0.09
- log2 fold change [2]: -0.027
- log2 fold change [3]: 0.06
- log2 fold change [4]: -0.045
- log2 fold change [5]: -0.109
- log2 fold change [6]: -0.013
- log2 fold change [7]: 0.024

Target: ZNF593 (UniProt O00488)
- log2 fold change (ibrutinib): 0.018
- log2 fold change [1]: 0.17
- log2 fold change (ralimetinib): 0.096
- log2 fold change [2]: 0.013
- log2 fold change [3]: -0.081
- log2 fold change [5]: -0.017
- log2 fold change [6]: -0.028
- log2 fold change [7]: -0.034
- log2 fold change [8]: -0.051

Target: ZKSCAN8 (UniProt Q15776)
- log2 fold change [1]: 0.514 (active)
- log2 fold change (ralimetinib): -0.021
- log2 fold change [2]: -0.002
- log2 fold change [3]: 0.229
- log2 fold change [4]: 0.098
- log2 fold change [5]: 0.008
- log2 fold change [6]: -0.008
- log2 fold change [7]: 0.04
- log2 fold change [8]: -0.054

Target: ZSCAN26 (UniProt Q16670)
- log2 fold change [6]: 0.007

Target: ZNF652 (UniProt Q9Y2D9)
- log2 fold change [6]: 0.042

Target: VPS37B (UniProt Q9H9H4)
Chain of UniProt Q9H9H4 (Q9H9H4 whole entry, looked up): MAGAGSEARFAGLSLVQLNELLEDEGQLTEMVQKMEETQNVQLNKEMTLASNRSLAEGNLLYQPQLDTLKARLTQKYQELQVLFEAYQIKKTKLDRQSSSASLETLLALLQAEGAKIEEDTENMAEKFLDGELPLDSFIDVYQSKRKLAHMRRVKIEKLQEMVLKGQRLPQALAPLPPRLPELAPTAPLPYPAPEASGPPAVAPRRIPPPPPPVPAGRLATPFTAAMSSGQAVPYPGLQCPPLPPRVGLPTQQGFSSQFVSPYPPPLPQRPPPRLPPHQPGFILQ
- log2 fold change (ibrutinib): 0.024
- log2 fold change [1]: 0.014
- log2 fold change (ralimetinib): -0.055
- log2 fold change [2]: 0.009
- log2 fold change [3]: -0.028
- log2 fold change [4]: 0
- log2 fold change [5]: -0.008
- log2 fold change [6]: 0.019
- log2 fold change [7]: 0.012
- log2 fold change [8]: 0.028

Target: ZNF217 (UniProt O75362)
- log2 fold change (ibrutinib): -0.033
- log2 fold change [1]: 0.053
- log2 fold change (ralimetinib): 0.017
- log2 fold change [2]: -0.014
- log2 fold change [3]: -0.061
- log2 fold change [4]: -0.005
- log2 fold change [5]: -0.022
- log2 fold change [6]: 0.002
- log2 fold change [7]: 0.025
- log2 fold change [8]: -0.031

Target: ZNF281 (UniProt Q9Y2X9)
- log2 fold change (ralimetinib): -0.055
- log2 fold change [2]: 0.081
- log2 fold change [3]: 0.039
- log2 fold change [5]: -0.008
- log2 fold change [6]: -0.081
- log2 fold change [7]: -0.041

Target: VASN (UniProt Q6EMK4)
- log2 fold change (ralimetinib): 0.332
- log2 fold change [2]: 0.172
- log2 fold change [3]: -0.004
- log2 fold change [5]: -0.255
- log2 fold change [7]: -0.295

Target: ZNF644 (UniProt Q9H582)
- log2 fold change (ibrutinib): 0.07
- log2 fold change (ralimetinib): -0.023
- log2 fold change [2]: 0.052
- log2 fold change [3]: 0.038
- log2 fold change [4]: -0.061
- log2 fold change [5]: 0.042
- log2 fold change [6]: -0.005
- log2 fold change [7]: -0.02

Target: YBEY (UniProt P58557)
- log2 fold change [3]: 0.016
- log2 fold change [5]: -0.029
